The values that follow come from publication PMC12136788.

Substitutions are numbered along the chain they refer to. The full ranking holds about 24,000 sequences; the median of “enrichment r” is about 0.99, and the highest 2% start at about 3.7. Shown is part of a subset that was picked to be rich in the highest values.

T1: UNK ZnF1-3 (human, UniProt Q9C0B0 31-174)
T1 sequence: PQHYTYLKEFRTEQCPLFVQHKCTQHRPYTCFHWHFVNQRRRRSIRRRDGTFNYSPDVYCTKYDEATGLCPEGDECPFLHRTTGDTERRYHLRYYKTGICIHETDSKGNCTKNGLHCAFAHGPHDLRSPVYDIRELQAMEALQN

B1: chr1:180251914:180251915:+_ENSMUSG00000026500_ENSMUST00000027781|mus_hu|FALSE|FALSE (ssRNA)
RNA: GGGAGUUCUACAGUCCGACGAUCAGAUCCUAAUGAACCAUACAAUAUUGAAUGCCGGGCGCAGGGAGUAUUUUCAACAUCUAAAAAUCCUAGGAGCUUAAGGGACUUCCAAUAUGAUAAAUGUAACGACGUACAAGAUGCCUUCAACAGAGGAUUGAGCAUCA
B2: 106713800_106713920_1116_CDS_ENSMUSG00000018363_ENSMUST00000103067|mouse|control|control (ssRNA)
RNA: GGGAGUUCUACAGUCCGACGAUCCCUGCUCAUGUAAUUUCUAUGUCGCUGGGACCUGACUCUUCUCUCUGCUAGUCUGGGGUCUGAAGAAUGUCCACACGUUGCACCAUUUGUUCCAGUAAUUGGAGUAUUCUCAUCCACAAACAACAGAGGAUUGAGCAUCA
B3: chr2:48035047:48035048:-_ENSG00000138081_ENST00000403359|hu_hu|motif|central (ssRNA)
RNA: GGGAGUUCUACAGUCCGACGAUCACAAAAUUGCAGCUUAUUUUCUUCACUUCUGUCCCUUCAAGUCUUUACACAGUAAUGCGGAAACACCCAGCUUUGAGAUCCUGAGUCAAUAUAUUGCCACUUUCUUUUUGGUAGCUUGAGCAACAGAGGAUUGAGCAUCA
B4: chr7:72441615:72441616:-_ENSMUSG00000030516_ENSMUST00000102592|mus_hu|FALSE|FALSE (ssRNA)
RNA: GGGAGUUCUACAGUCCGACGAUCAAAAUUUUCAAAUGCAUAGCCAGAAAGAACAGAAAACCACCACUGCCCCUUGUCAAAAAAAAAAAAAAAGAAAAGAAAAGAAAAGAAAAAAAUAUCCCCAAAUCACACCACUAUUUUCUUCAACAGAGGAUUGAGCAUCA
B5: 173052199_173052319_2237_3pUTR_ENSMUSG00000038400_ENSMUST00000036248|mouse|control|control (ssRNA)
RNA: GGGAGUUCUACAGUCCGACGAUCCUGUAUCCACCUGGCACCAAAUUCGGGGACUGCUUUGGCUUUGGGGAUGCACCUUGCCCCCAAACACUGAACCUUCAUAGUUUUUGUGUUUUAAAGAGGAAGAAAAAAAAAAAAACUAAGCAACAGAGGAUUGAGCAUCA
B6: chr17:56552419:56552420:-_ENSMUSG00000013236_ENSMUST00000086828|mus_mus|mus_mus_mus_hu_False|38_58 (ssRNA)
RNA: GGGAGUUCUACAGUCCGACGAUCAAAAAAUACACUAUUUAAAAAAAAUGAAAUGUCACGGGAUACAGUUACACUGACACUAUUAAAAGAAAGCUGGAAAAAAAAUGCAGCCCAGUGUCCCCAGGCUGCAGAGCGGGGAGGAGCCAACAGAGGAUUGAGCAUCA
B7: 14336767_14358337_2061_CDS_ENSG00000038382_ENST00000344204|human|control|control (ssRNA)
RNA: GGGAGUUCUACAGUCCGACGAUCAUACACGUCGUCCAGCAGCUCCUUCUGCAGCUCCUCCAGCCACGUCCACAGCUCUUUCACAUGGGUGUGAAAGGACACUGACAUGUCCAGUAGGAUCUUUCGCUGCUCAACACGCCGAACCAACAGAGGAUUGAGCAUCA
B8: chr2:71272186:71272187:+_ENSMUSG00000027018_ENSMUST00000028408|mus_mus|FALSE|FALSE (ssRNA)
RNA: GGGAGUUCUACAGUCCGACGAUCCUGUGCCUGUAUUGCCAUAUCUUCACUGAAUCCUUGCAGUAAUCUUUCCCGGGAGAAACUGGGCAAAAAUUGACAAAACUUCACAAGCACAAAGUCUCUUAGUUUCAAAUAGCUUCUGGACAACAGAGGAUUGAGCAUCA
B9: chr7:117185563:117185564:+_ENSMUSG00000066232_ENSMUST00000084731|mus_mus|FALSE|FALSE (ssRNA)
RNA: GGGAGUUCUACAGUCCGACGAUCGGGCUUCAGGUUCUUCCACGUAAGUGCAUGGGAAACUCCUUGAUUAAUAUAAUUUAAUGUCUGCUGUAAAACUCGAGGCGCCAUAUAUUGUUUUUCCUUGUACUGAUAUAACACUUUCAACAACAGAGGAUUGAGCAUCA
B10: chr10:7433921:7433922:+_ENSMUSG00000040021_ENSMUST00000165952|mus_mus|motif|central (ssRNA)
RNA: GGGAGUUCUACAGUCCGACGAUCGCUUUGUGUAUGUUAGGCAAGUGCUCUACCACUGAGCCAUAUCCUUAGCCCCGGGAAAAUGUACUUUCUUAGUGAGUACAUACACGUAAAUUAAAAAAAAAAAUUACAAACUGAAAAUAACAACAGAGGAUUGAGCAUCA
B11: chr10:7433921:7433922:+_ENSMUSG00000040021_ENSMUST00000165952|mus_mus|FALSE|FALSE (ssRNA)
RNA: B10 RNA with G76U, G77A
B12: chr11:134117569:134117570:+_ENSG00000151502_ENST00000281187|hu_hu|motif|central (ssRNA)
RNA: GGGAGUUCUACAGUCCGACGAUCAGAAACAUGUAAACACUGCAGCUGCUUAAUUACAAGUUGCACUGCUUGAUUUAGUACCGGUGCACUCCCAGGUUUGGGGACCUUAAGAGAGGGGGACAGGAGCCUCCCCUCACUUUCACACAACAGAGGAUUGAGCAUCA
B13: chr18:65376317:65376318:+_ENSMUSG00000024589_ENSMUST00000163516|mus_hu|FALSE|FALSE (ssRNA)
RNA: GGGAGUUCUACAGUCCGACGAUCUUUCAUGCCAACAGGAAGCUAACCCUUUUCUAGAAAACGUUCUCCAAGCUCCCGUCCUAAUGCUGUGGCACUUUCUCUGACAUACUGAGAACACUCUGGGGUGGGGGUGUGUGUAUGCAACAACAGAGGAUUGAGCAUCA
B14: 56885736_56885856_9979_3pUTR_ENSMUSG00000055296_ENSMUST00000068792|mouse|control|control (ssRNA)
RNA: GGGAGUUCUACAGUCCGACGAUCAUCUUAUAUUGAUCUAGAUUUGACCACAGAUAAACCUUGUACUGCCUAGUCUUGUGUCAACUUGACACAGCUGGAGUUAUCACAGAGAAAGGAGCUUCAGUUGAGGAAAUGCCUCCAUGACAACAGAGGAUUGAGCAUCA

In this test the target is T1, UNK ZnF1-3. As to the kind of experiment: nsRBNS (natural sequence RNA bind-n-seq); RBNS binding buffer (assumed for nsRBNS): 25 mM Tris pH 7.5, 150 mM KCl, 3 mM MgCl2, 0.01% Triton X-100, 500 ug/ml BSA, 20 U/ml SUPERase-In, 4 C; UNK is unkempt and MSI1 is Musashi-1; names of the RNAs are library labels; protein concentration not given here; high values mean tight binding.
Turning to B1, the binding signal was determined as 1.57 enrichment R.

For B2, the binding signal came to 0.982 enrichment R.

B3 had a binding signal of 0.585 enrichment R.

Take B4: the binding signal amounted to 5.91 enrichment R.

In turn, B5 showed a binding signal of 2.34 enrichment R. For B6 the value was 9.74 enrichment R; for B7, 0.394 enrichment R. B8 came in with a binding signal of 1.25 enrichment R.

As to B9, the binding signal was determined as 1.59 enrichment R. In turn, B10 displayed a binding signal of 5.64 enrichment R. Consider B11, for which the binding signal was 8.06 enrichment R. Molecule B12 came in with a binding signal of 0.758 enrichment R. Regarding B13, the binding signal was 0.949 enrichment R. Regarding B14, the binding signal is 1.28 enrichment R.
